# Assay outcomes from PubChem BioAssay.
# Shown is part of a subset that was picked to be rich in hits.
# SARS PLpro yeast-1 = SARS-CoV PLP inhibition in yeast | 330,000 tested, 0.19% active | S. cerevisiae expressing SARS-CoV PLpro, growth rescue | Potency, µM (series often up to 32.9 µM), for inactives: at the highest dose activity, positive = growth rescue, hits mostly activators; calls by dose curve; further: potency means the concentration at half of the fitted maximal effect; 0% is about no effect; nearly all actives have a fitted effect of over 55% in size
# AmpC inh detg = AmpC beta-lactamase inhibition with detergent present | Potency, µM (doses to about 114 µM), for inactives: at the highest dose activity change, negative = inhibition, most hits filed as inhibitors | 370,000 tested, 0.041% active | AmpC hydrolysis of nitrocefin, absorbance 480 nm, 0.01% Triton;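 further: potency means the concentration at half of the fitted maximal effect; 0% = no-compound wells and -100% = no-enzyme wells; nearly all actives have a fitted effect of over 25% in size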
# Target sequence (P00811 whole entry, looked up): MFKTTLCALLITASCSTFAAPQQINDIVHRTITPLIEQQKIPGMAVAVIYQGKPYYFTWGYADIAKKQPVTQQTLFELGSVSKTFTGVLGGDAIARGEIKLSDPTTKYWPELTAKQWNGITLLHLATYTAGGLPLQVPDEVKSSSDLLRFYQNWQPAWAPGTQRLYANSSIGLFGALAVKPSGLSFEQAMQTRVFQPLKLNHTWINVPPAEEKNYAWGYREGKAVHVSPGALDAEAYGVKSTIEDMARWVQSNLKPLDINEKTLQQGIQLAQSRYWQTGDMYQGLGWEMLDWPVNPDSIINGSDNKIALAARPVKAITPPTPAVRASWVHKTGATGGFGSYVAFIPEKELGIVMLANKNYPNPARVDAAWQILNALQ
#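 20 mM phosphate pH 7.0 + 0.01% (detergent screen) or 0.0001% Triton X-100; 5.3 nM AmpC reagent; cpd preinc 15 min RT; nitrocefin (800 uM stock) to start; A480 q20 s × 4 min; Activity was normalised to no-enzyme and no-compound control wells.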
# Shiga toxin inh = inhibitors of Shiga toxin in Vero cells | Vero cells, Shiga toxin protein synthesis inhibition reporter | inhibition, % at 38.7 µM | 290,000 tested, 9.2% active; in the data active means inhibition mostly above about 28%, no sharp cut-off; inactive means mostly below about 43%; further: 0% is about no effect
# AMA1 RON2 block = AMA1-RON2 (P. falciparum) interaction inhibition; AlphaScreen AMA1-biotinylated RON2 peptide binding; Potency, µM (doses to about 58.2 µM), for the others: top-dose activity change, negative = inhibition, usual class: inhibitors; 360,000 tested, 0.2% active; AID 720542;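 further: potency means the concentration at half of the fitted maximal effect; 0% = vehicle wells and -100% = peptide control; nearly all actives have a fitted effect of over 45% in size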
#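 AMA1 (3D7) with his tag at 25 nM final met compounds first, then biotinylated RON2 peptide at 25 nM; detection used donor plus acceptor beads, 10 µg/mL apiece, read by AlphaScreen after 30 min at room temperature.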
# AmpC inh no detg = blocks E. coli AmpC beta-lactamase in detergent-free assay. P00811. Potency, µM (top dose mostly 57.1 µM), for the others: top-dose activity change, negative = inhibition, usual class: inhibitors. AmpC nitrocefin hydrolysis, absorbance 480 nm, 0.0001% Triton. 330,000 tested, 0.52% active. AID 485341;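 further: potency means the concentration at half of the fitted maximal effect; plate controls were no compound for no effect and no enzyme for full effect; nearly all actives have a fitted effect of over 20% in size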
#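 AmpC (5.3 nM in the dispensed reagent) in 20 mM phosphate pH 7.0 with 0.01% (detergent screen) or 0.0001% Triton X-100 was preincubated with compounds for 15 min at room temperature. Nitrocefin was then added from an 800 uM solution, and hydrolysis was followed at 480 nm.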
# Cycloheximide cs = counter-screen hit for Shiga toxin inhibitors, cycloheximide; cell reporter, cycloheximide protein synthesis inhibition counterscreen; max response, %; 300,000 tested, 12% active; AID 2314; in the data active means max response mostly above about 13%, no sharp cut-off; inactive means mostly below about 14%; further: read at 38.3 µM for the half of the compounds with a filed dose; 0% is about no effect
# SARS PLpro yeast-2 = Rescues yeast growth by inhibiting SARS-CoV PLpro; 1,000 tested, 19% active; shares compounds with SARS PLpro yeast-1; yeast expressing SARS-CoV PLpro, growth phenotype rescue; calls only; call rule not given here
# Numbers without * were called inactive; i = inactive; ? = inconclusive; . = not tested or not shown; + = active, no number; [ ] = remark or other dose. Unless noted, the call rests on the fitted dose curve; in most records, active means well fitted curve in the direction sought with a large enough effect; inconclusive means small, poorly fitted or top-dose-only effect, or another doubt; inactive means no such curve, though single readings can be large; an effect the other way counts as inactive or inconclusive.
SMILES,SARS PLpro yeast-1,AmpC inh detg,Shiga toxin inh,AMA1 RON2 block,AmpC inh no detg,Cycloheximide cs,SARS PLpro yeast-2
Cc1nnsc1C(=O)N/N=C/c1ccc2ccccc2c1O,1µM*,0.2%,20.1,-6.8%,-21.7%,0.3,i
COc1ccc(/C=N/Nc2ncnc3scc(-c4ccccc4)c23)cc1OC,-3.2%,?,-0.3,45.4%,147.3%,2.0,.
Cc1nn(CCCC(=O)NCc2ccc(F)cc2)c(C)c1[N+](=O)[O-],2.7%,0.1%,-8.8,-13.2%,8.2%,-5.3,.
Cc1ccc2oc(-c3cccc(NC(=O)c4cccc5c(Br)cccc45)c3)nc2c1,.,7.3%,.,.,.,.,.
Cc1ccccc1Cn1nnc(C(=O)Nc2ccc3c(c2)OCCO3)c1N,-0.6%,?,.,-10.2%,-19.1%,.,.
COCCNC(=S)N/N=C(\C)c1ccc2cc(OC)ccc2c1,8.91µM*,-4.4%,-7.1,?,-52.3%,-1.8,i
COc1ccc(NC(=O)N2CCC(n3nnc4cc(C)ccc43)CC2)cc1,?,8.3%,1.6,11.6%,-15.7%,5.0,i
C[n+]1cn(/N=C/c2ccccc2)c2ccccc21,?,-4.9%,22.8,-0.5%,-8.0%,7.8,i
Cn1cccc1C(=S)N=P(C1CCCCC1)(N1CCOCC1)N1CCOCC1,2.82µM*,-7.5%,-14.3,2.3%,-3.8%,-1.5,i
c1ccc(-c2nnnc3ccccc23)cc1,20.3%,?,4.2,14.8%,-34.2%,-1.7,.
C/C(=N\NC(N)=S)c1ccc(Cl)s1,10µM*,?,-2.2,9.2%,-21.1%,-2.1,?
O=C(OCc1cc2ccccc2[nH]c1=O)c1ccccc1,-4.8%,-14.3%,-2.8,2.5%,-17.5%,-1.3,.
Cc1occc1C(=O)N/N=C/c1ccc(Cl)c([N+](=O)[O-])c1,?,-2.4%,56.4*,-13.5%,-17.7%,36.9*,?
CCc1cc(-c2cnnn2CCc2c[nH]c3ccccc23)ccc1-c1cn(CC(C)C)nn1,.,.,.,-7.6%,.,.,.
Cc1cccc(C(=O)NC2CCN(C(=O)Nc3ccc(F)cc3)CC2)c1,-2.2%,?,-2.4,-2.3%,-19.3%,-2.4,.
Cc1nc(-c2ccc(S(=O)(=O)N3CCN(c4cccc(C(F)(F)F)c4)CC3)cc2)co1,.,-5.4%,.,.,.,.,.
Cc1ccc(-c2nc3ccccn3c2NC(=O)c2ccco2)cc1,?,0.5%,9.4,-3.8%,-31.3%,-2.7,i
CC(C)COc1cccc(C(=O)N(C)CC(=O)Nc2cccc3ccccc23)c1,14.1µM*,.,.,-16.0%,47.8%,.,i
COc1ccc(CNC(=O)c2noc(C(C)C)c2[N+](=O)[O-])cc1,1.1%,-5.7%,-9.8,1.5%,-23.9%,-1.3,.
CC(=O)N1CC[C@@H]2CC(=O)C[C@@H](C)[C@@H]21,.,.,i,.,.,-2.4,.
CC(C(=O)NCc1ccc2c(c1)OCO2)N1c2cccc3cccc(c23)S1(=O)=O (stereo not given),?,-4.6%,-5.2,-13.2%,-9.9%,1.4,+
O=C(N/N=C\c1cc2c(cc1Cl)OCO2)c1cccnc1,1.9%,-8.3%,11.5,20.4%,-13.0%,10.3,.
COc1cccc(OCCNC(=O)c2cccc(OC)c2)c1,4.2%,-14.4%,1.2,-1.9%,-15.5%,7.3,.
CCOC(=O)N1CCN(CCC(=O)Nc2ccccc2OC)CC1,?,-0.7%,-1.2,-3.3%,-9.8%,1.1,i
CN(C)C(Cc1ccccc1)C(=O)c1ccc(-c2ccccc2)cc1 (stereo not given),3.16µM*,0.1%,-2.6,-6.6%,17.8%,8.0,i
